# Screening results: PubChem BioAssay, National Center for Advancing Translational Sciences (NCATS)
# Hits are enriched below; roughly 21% of the tested compounds scored in any of these assays.
# D3 antag: antagonists of human D3 dopamine receptor; P35462; D3R cells, DiscoveRx beta-arrestin luminescence, antagonist mode; stronger effect = lower value; max response, negative = inhibition, %; 360,000 tested, 2.5% active; in the data active = max response below about -50%; inconclusive = no clear call, values can overlap the other calls
# Target sequence (P35462 whole entry, looked up): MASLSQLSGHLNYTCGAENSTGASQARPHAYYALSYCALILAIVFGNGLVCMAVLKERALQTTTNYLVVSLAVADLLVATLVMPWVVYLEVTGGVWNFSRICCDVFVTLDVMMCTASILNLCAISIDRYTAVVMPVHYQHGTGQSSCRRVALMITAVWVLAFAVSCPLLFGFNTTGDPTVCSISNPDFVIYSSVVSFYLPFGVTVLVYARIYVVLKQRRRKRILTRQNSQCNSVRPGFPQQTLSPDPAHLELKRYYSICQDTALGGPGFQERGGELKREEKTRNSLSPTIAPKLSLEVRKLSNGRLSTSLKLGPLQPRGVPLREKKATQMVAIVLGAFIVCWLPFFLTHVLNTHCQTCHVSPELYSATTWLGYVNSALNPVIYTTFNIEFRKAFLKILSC
#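 Cells plated overnight at 1500 cells/well, then exposed to library compounds with dopamine controls for 90 minutes at 37 degrees C. DiscoveRx reagent added for 30–60 minutes at room temperature; luminescence read, quantitative HTS format.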
# TDP1 cell CPT: growth inhibition of DT40 Tdp1-/-;hTDP1 cells with camptothecin (screen for TDP1 inhibitors). chicken DT40 Tdp1-/-;hTDP1 cells + 20 nM CPT, ATP luminescence, 48 h. Potency, µM (titrated, usually from 46.2 µM), most hits filed as inhibitors. 420,000 tested, 12% active. AID 686979; note: nearly all actives have a fitted effect of over 55% in size
#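 Chicken DT40 Tdp1-/- cells stably complemented with human TDP1 were seeded at 400 cells/well in medium containing 20 nM camptothecin, exposed to pin-transferred compounds, and grown at 37 °C for at least 48 hr. Viability was read as ATP luminescence.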
# ClpP mod: qHTS Assay for Activators of ClpP. ATP-dependent Clp protease proteolytic subunit (Bacillus subtilis (strain 168)), P80244. purified B. subtilis ClpP, FRET peptide cleavage, 20 min. Potency, µM (series often up to 57.5 µM). 340,000 tested, 1.9% active. AID 651965, 2013; active = well fitted falling curve with a large enough effect; inconclusive = small, poorly fitted or top-dose-only effect; inactive = no such curve, though single readings can be large or run the other way; note: the source files actives as falling curves though it sought activators and does not explain the sign; nearly all actives have a fitted effect of over 65% in size
#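 Purified B. subtilis ClpP, 10 microg/mL final in Tris/HCl pH8 with KCl, BSA, glycerol and Tween-20, cleaved an Abz/nitrotyrosine-quenched decapeptide. Fluorescence (ex 320, em 430) was read at 0 and 20 min at room temperature. Delta was normalized to 5.8 microM ADEP and DMSO/no-enzyme controls.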
# TDP1 cell noCPT: qHTS for Inhibitors of human tyrosyl-DNA phosphodiesterase 1 (TDP1): qHTS in cells in absence of CPT; DT40 Tdp1-/- hTDP1 cells, no CPT, ATP luminescence, 48 h; Potency, µM (series often up to 46.2 µM), most hits filed as inhibitors; 420,000 tested, 15% active; note: nearly all actives have a fitted effect of over 55% in size
#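 Readout: luminescence from CellTiter-Glo after 30 min in the dark at RT. Cells: DT40 Tdp1-/- with stable hTDP1, 400/well. Exposure: compounds alone, ≥48 hr, 37 °C.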
# DRD3 agonist: agonists of human D3 dopamine receptor; P35462; D3R DiscoveRx beta-arrestin cells, luminescence, 90 min; max activation, %; 410,000 tested, 0.58% active; AID 652048; in the data active = max activation above about 30%
#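 Cells at 1500/well, incubated overnight, then treated with pinned compounds (dopamine as control) for 90 min at 37 degrees C. DiscoveRx reagent added for 30 - 60 minutes at room temperature; luminescence read.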
# IL1B secr inh: blocks inflammasome-driven IL-1 beta release; THP-1 LPS/ATP IL-1B secretion, AlphaLISA, 16 h; stronger effect = lower value; activity change, % at 57.5 µM; 360,000 tested, 4.7% active; in the data active = activity change below about -50%; inconclusive = mostly about -30% to -49%
#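 Secreted IL-1B measured by AlphaLISA bead assay after 16 h compound exposure of THP-1 cells; compounds (final up to 57.5 uM) added 1 h before LPS (250 ng/mL) and ATP (1.25 mM) stimulation; lower signal means less secretion.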
# A number is an active result; 0 = inactive; ? = inconclusive; - = no result shown. Unless noted, calls come from the whole dose curve; as a rule, active = well fitted inhibition curve with a large enough effect; inconclusive = small, poorly fitted or top-dose-only effect; inactive = flat fitted curve, though single readings scatter.
SMILES,D3 antag,TDP1 cell CPT,ClpP mod,TDP1 cell noCPT,DRD3 agonist,IL1B secr inh
CCCNC(=O)C1(C)CCCN(CC(=O)c2ccc3c(c2)OCCO3)C1 (stereo not drawn),0,0,0,0,0,0
CCOc1ccc(CNC(=O)c2cccc(NC(=O)N3CCSc4ncccc43)c2)cc1,-,?,0,23µM,0,-
CC(C)(C)NCC(O)COc1ccccc1C(=O)CCc1ccccc1 (stereo not drawn),0,16.4µM,0,14.6µM,0,-76.9
COc1ccccc1NC(=S)NNC(=S)Nc1ccc(OC(F)F)cc1,0,?,0,20.6µM,0,-85.5
CC(=O)c1cccc(S(=O)(=O)N2CCCC(c3nc4c(nnn4Cc4ccc(C)cc4)c(=O)[nH]3)C2)c1 (stereo not drawn),0,?,-,0,0,-55
COc1ccc(CCNc2nc3cc(OC)c(OC)cc3c3nc(-c4cccnc4)nn23)cc1OC,-,0,0,0,0,-
COc1cccc(/C=C/C(=O)N2CCN(S(=O)(=O)c3ccccc3)CC2)c1,0,?,0,20.6µM,0,0
O=C(/C=C/c1c[nH]c2ccccc12)c1ccccc1,0,21µM,0,?,0,0
O=C(Cn1c(=O)n(-c2ccccc2Cl)c(=O)c2sc3ccccc3c21)NC1CCCCC1,-,0,?,?,0,-
COc1ccc(C2CC(c3cccs3)=NN2C(=O)CCC(=O)O)cc1 (stereo not drawn),0,0,?,0,0,0
Cn1ccc2c(-c3ccc(C(F)(F)F)cc3)cc3c(c21)C1CCC3O1 (stereo not drawn),0,23.1µM,0,16.4µM,0,0
Cc1c(C(=O)NC(=S)NCc2cccnc2)cccc1[N+](=O)[O-],0,0,0,0,0,0
CCOc1ccc(C2=NC(c3cccs3)=Nc3ccc(C(C)C)cc3N2)cc1,-,?,0,?,0,-
Cc1ccc(C(=O)Nc2cccc(S(=O)(=O)N3CCCCC3)c2)cc1[N+](=O)[O-],0,16µM,0,?,0,?
Cc1cc(C)c2c(-n3cccc3)c(C(=O)NCCCN3CCCCC3C)sc2n1 (stereo not drawn),-,?,0,0,0,-
COc1cccc(COc2ccc3c(C)c(Cc4ccccc4)c(=O)oc3c2)c1,0,?,13µM,?,0,0
Cc1cc(C)n(-c2ncnc3sc4c(c23)CCCC4)n1,0,0,0,0,0,0
Cc1cccc(NC(=O)C(=O)c2cc(C)n(-c3ccccc3)c2C)c1C,-,0,0,?,0,-
Cc1ccc2c(CN(C)Cc3cccc(Cl)c3)cc(=O)oc2c1C,0,?,0,29µM,0,0
CC(=O)/C(=C/Nc1ccc(Oc2ccccc2)cc1)c1ccccc1,0,?,7.9µM,18µM,0,?
CC(=O)CSc1nnc(-c2ccc(S(=O)(=O)N3CCC(C)CC3)cc2)o1,0,0,0,0,0,0
CC(C)(C)c1ccc(OCC(=O)NCC(c2cccs2)N2CCOCC2)cc1 (stereo not drawn),0,?,-,?,0,?
Cc1cc(C)n(CC(C)NC(=O)c2cc(COc3ccc(F)c(F)c3)on2)n1 (stereo not drawn),0,?,0,16.4µM,0,0
COc1ccccc1CNC(=O)CC(C)C,0,23µM,0,?,0,0
O=C(N/N=C1\CC2CC=CC12)c1ccc(O)cc1 (stereo not drawn),0,0,-,0,0,0
CC(C)COc1ccc(CSCCNC(=S)Nc2ccccc2)cc1,0,?,0,15µM,0,0
CN(C)c1nc(OCCNC(=O)Nc2ccc(Cl)cc2)nc(N(C)C)n1,0,0,0,0,0,0
O=C1CC(c2ccc(OCCCCCOc3ccc(C4CC(=O)NC4=O)cc3)cc2)C(=O)N1 (stereo not drawn),0,0,-,?,0,-131.5
